DRD3 antagonist: qHTS of D3 Dopamine Receptor Antagonist: qHTS | D(3) dopamine receptor (Homo sapiens), P35462 | D3R cells, DiscoveRx beta-arrestin luminescence, antagonist mode; stronger effect = lower value | max response, negative = inhibition, % | actives 2.5% (n = 360,000) | AID 652054, 2013; in the data active means max response below about -50%; inconclusive means no clear call, values can overlap the other calls; further: on the % scale 0 is the no-effect control and ±100 the full control effect
Target sequence (P35462 whole entry, looked up): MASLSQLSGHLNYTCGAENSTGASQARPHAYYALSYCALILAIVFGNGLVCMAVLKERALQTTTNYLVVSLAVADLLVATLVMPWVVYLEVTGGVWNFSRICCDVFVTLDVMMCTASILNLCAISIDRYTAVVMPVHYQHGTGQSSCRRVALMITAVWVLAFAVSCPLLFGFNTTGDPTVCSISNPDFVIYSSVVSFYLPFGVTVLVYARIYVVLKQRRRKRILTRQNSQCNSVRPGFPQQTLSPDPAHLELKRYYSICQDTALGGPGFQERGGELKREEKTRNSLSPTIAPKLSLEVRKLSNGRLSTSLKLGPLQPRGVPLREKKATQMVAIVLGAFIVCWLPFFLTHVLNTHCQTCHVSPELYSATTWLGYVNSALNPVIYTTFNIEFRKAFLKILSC
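Cells expressing the human receptor were seeded at 1500 cells/well, incubated overnight at 37 degrees C in 5% CO2, then exposed to library compounds with dopamine controls for 90 minutes at 37 degrees C before luminescent detection.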
IL1B secr inh: qHTS for Inhibitors of Inflammasome Signaling: IL-1-beta AlphaLISA Primary Screen. THP-1 LPS/ATP IL-1B secretion, AlphaLISA, 16 h; stronger effect = lower value. activity change, % at 57.5 µM. actives 4.7% (n = 360,000). AID 743279, 2014; in the data active means activity change below about -50%; inconclusive means mostly about -30% to -49%; further: on the % scale 0 is the no-effect control and ±100 the full control effect
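THP-1 cells pretreated 1 hr with compounds (up to 57.5 uM final), then stimulated with LPS (250 ng/mL final) plus ATP (1.25 mM final); secreted IL-1B measured by AlphaLISA after 16 hr, decreased signal indicating inhibition.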
DT40 TDP1 CPT: qHTS for Inhibitors of human tyrosyl-DNA phosphodiesterase 1 (TDP1): qHTS in cells in presence of CPT. chicken DT40 Tdp1-/-;hTDP1 cells + 20 nM CPT, ATP luminescence, 48 h. Potency, µM (series often up to 46.2 µM), for the others: top-dose activity change, negative = growth inhibition, usual class: inhibitors. actives 12% (n = 420,000); further: potency means the concentration at half of the fitted maximal effect; on the % scale 0 is the no-effect control and ±100 the full control effect; nearly all actives have a fitted effect of over 55% in size
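Chicken DT40 Tdp1-/- cells stably complemented with human TDP1 were seeded at 400 cells/well in medium containing 20 nM camptothecin, exposed to pin-transferred compounds, and grown at 37 °C for at least 48 hr. Viability was read as ATP luminescence.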
ClpP mod: qHTS Assay for Activators of ClpP. purified B. subtilis ClpP, FRET peptide cleavage, 20 min. Potency, µM (series often up to 57.5 µM), inactives show at the top dose activity change, negative = active. actives 1.9% (n = 340,000). ATP-dependent Clp protease proteolytic subunit (Bacillus subtilis (strain 168)), P80244; active means well fitted falling curve with a large enough effect; inconclusive means small, poorly fitted or top-dose-only effect; inactive means no such curve, though single readings can be large or run the other way; further: potency means the concentration at half of the fitted maximal effect; the source files actives as falling curves though it sought activators and does not explain the sign; nearly all actives have a fitted effect of over 65% in size
Target sequence (P80244 whole entry, looked up): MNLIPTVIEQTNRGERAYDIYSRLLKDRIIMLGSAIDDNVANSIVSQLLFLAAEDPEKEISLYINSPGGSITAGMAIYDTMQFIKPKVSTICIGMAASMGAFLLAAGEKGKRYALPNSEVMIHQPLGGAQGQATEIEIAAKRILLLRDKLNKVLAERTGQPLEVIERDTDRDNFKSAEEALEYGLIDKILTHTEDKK
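Purified B. subtilis ClpP, 10 microg/mL final in Tris/HCl pH8 with KCl, BSA, glycerol and Tween-20, cleaved an Abz/nitrotyrosine-quenched decapeptide. Fluorescence (ex 320, em 430) was read at 0 and 20 min at room temperature. Delta was normalized to 5.8 microM ADEP and DMSO/no-enzyme controls.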
DRD3 agonist: qHTS of D3 Dopamine Receptor Agonist: qHTS; max activation, %; actives 0.58% (n = 410,000); D(3) dopamine receptor (Homo sapiens), P35462; D3R DiscoveRx beta-arrestin cells, luminescence, 90 min; in the data active means max activation above about 30%; further: 0% is about no effect
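Agonist-mode cell screen: cells plated at 1500/well and incubated overnight at 37 °C, then exposed to library compounds for 90 min at 37 °C. Detection reagent was added for 30–60 min at room temperature, and luminescence was read.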
DT40 TDP1 no CPT: qHTS for Inhibitors of human tyrosyl-DNA phosphodiesterase 1 (TDP1): qHTS in cells in absence of CPT | DT40 Tdp1-/- hTDP1 cells, no CPT, ATP luminescence, 48 h | Potency, µM (top dose mostly 46.2 µM), for the others: top-dose activity change, negative = growth inhibition, hits mostly inhibitors | actives 15% (n = 420,000); further: potency means the concentration at half of the fitted maximal effect; on the % scale 0 is the no-effect control and ±100 the full control effect; nearly all actives have a fitted effect of over 55% in size
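Camptothecin absent (DMSO only). Human TDP1-complemented DT40 knockout cells, 400 cells/well, 37 °C for minimum 48 hr; ATP measured via CellTiter-Glo, 30 min dark incubation, luminescence.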
* marks the source's active call; other numbers are inactive results; ? = inconclusive; nt = no result shown; [ ] = dose if it differs, or a comment. Most compounds without a hit are left out; they make up all but 21% or so of the library. Unless noted, the call rests on the fitted dose curve; in most records, active means well fitted inhibition curve with a large enough effect; inconclusive means small, poorly fitted or top-dose-only effect; inactive means flat fitted curve, though single readings scatter.

SMILES	DRD3 antagonist	IL1B secr inh	DT40 TDP1 CPT	ClpP mod	DRD3 agonist	DT40 TDP1 no CPT
C/C(Cn1nc([N+](=O)[O-])cc1C)=N\NC(=O)COc1ccc(Cl)cc1Cl	6.2	?	0.8%	-0.7%	0.7	-2.8%
COc1cc(/C=N/NC(=O)CNc2n[nH]c(=O)[nH]c2=O)ccc1OCc1ccccc1	0.4	31.5	-15.2%	nt	7.7	-12.3%
COCCn1c(=O)cnc2cnc(OCc3ccccc3)nc21	nt	nt	-11.7%	nt	nt	?
N#Cc1c(-c2ccc(Cl)cc2)c(-c2ccc(Cl)cc2)nn(CCOC(=O)CCC(=O)O)c1=O	6.4	13.3	10.3µM*	-12.3%	0.7	?
O=C1c2cccc3cc([N+](=O)[O-])cc(c23)C(=O)N1CC1CCCO1 (configuration not stated)	16.8	-72.5*	7.31µM*	-1.6%	2.3	6.51µM*
CC(=O)Nc1cccc(-c2ccnc3c2CC(C(=O)Nc2cccnc2)O3)c1 (configuration not stated)	22.2	12.0	-31.7%	-14.1%	8.1	?
Cc1cc(Cl)ccc1C(O)c1ncc(-c2ccccc2Cl)[nH]1 (configuration not stated)	17.7	-5.2	20.6µM*	-1.3%	8.9	?
COC(=O)[C@@]1(Cc2ccc(F)cc2)[C@H]2c3cc(C(=O)N(C)C)n(CCN4CCOCC4)c3C[C@H]2CN1C(=O)c1ccccc1	-2.4	10.0	?	-1.5%	-3.2	?
COC(=O)c1[nH]c2ccc(C)cc2c1NC(=O)CN1CCc2cc(OC)c(OC)cc2C1	7.0	-11.7	16.4µM*	?	-8.6	23.1µM*
Cc1ccc(N(CC(=O)Nc2ccc(Br)c(C)c2)S(=O)(=O)c2cccs2)cc1	nt	nt	?	1.1%	-1.6	-28.1%
CCn1ccc2cc(S(=O)(=O)N3CCC(C(=O)NCc4cccc(Cl)c4)CC3)ccc21	nt	nt	?	-13.0%	-1.4	?
CN(Cc1ccc(O)cc1)C1CCCCC1	-12.5	0.0	-13.9%	0.1%	-18.2	-9.7%
COc1cccc(/C=C2\SC(=S)N(CCC(=O)NCCc3ccc(O)cc3)C2=O)c1	-12.1	-84.9*	18.4µM*	-0.3%	2.6	?
COc1ccc(CCC(=O)OCC(=O)NCc2ccc(OC)c(OC)c2)cc1OC	?	8.5	-1.2%	-1.0%	2.9	?
CCc1ccc(NC(=S)N2CCN(S(=O)(=O)c3ccccc3)CC2)cc1	-12.8	-16.5	-26.6%	0.1%	-8.6	17.3%
O=C1c2ccccc2C(=O)N1CCCCN(C(=O)c1ccc(Cl)s1)c1ccc(Cl)cc1	-12.9	-22.1	?	-2.6%	0.9	20.6µM*
O=C(Cn1c2ccccc2c2nc3n(c(=O)c21)CCS3)N1CCCC1	1.3	?	-8.2%	3.9%	8.6	1.9%
COc1ccc(/C=N/NC(=O)CNC(=O)COc2ccccc2)cc1	-15.3	-6.5	-5.9%	-0.3%	-0.2	-15.5%
O=C(COC(=O)c1ncc(Cl)c(Cl)c1Cl)Nc1cccnc1Cl	-16.5	-56.0*	-12.4%	-1.8%	-4.8	7.5%
CN(Cc1ccccc1)c1ccc(C=O)cc1	nt	nt	?	-2.2%	nt	?
C[C@@H]1CN([C@H](C)CO)C(=O)c2cc(NS(=O)(=O)c3cccs3)ccc2O[C@H]1CN(C)Cc1ccccc1	-20.9	-7.8	?	-15.4%	-18.5	?
Cc1cc(C)c(Cn2c(C)c(CNCCCc3ccccc3)c(C(=O)O)c2C)c(C)c1	nt	nt	?	-0.4%	-13.9	23.1µM*
CCOC(=O)c1ccccc1NC(=O)COC(=O)CN1C(=O)NC2(CCCC2)C1=O	14.5	8.9	-34.4%	1.6%	1.9	?
COc1cc(C)ccc1OCCCCNCc1ccccc1	-21.3	-6.1	-25.6%	-4.1%	-14.3	?
CCC1NC(=O)c2cccnc2-n2c1nc1cc(OC)c(OC)cc1c2=O (configuration not stated)	-13.7	?	5.8%	-0.5%	4.0	-4.3%
SMILES	DRD3 antagonist	IL1B secr inh	DT40 TDP1 CPT	ClpP mod	DRD3 agonist	DT40 TDP1 no CPT
Cc1ccccc1SCC(=O)Nc1cc(C(F)(F)F)ccc1N1CCOCC1	-3.2	-69.7*	?	-3.1%	0.8	?
CN(C)CCCC1Sc2ccccc2Sc2ccccc21 (configuration not stated)	-69.1*	-66.1*	?	-0.5%	-39.8	?
CN(C)S(=O)(=O)c1ccc(NC(=O)N2CCN(c3cccc(C(F)(F)F)c3)CC2)cc1	0.4	-4.0	3.66µM*	-3.6%	-5.9	2.59µM*
COC(=O)Cc1c(C(=O)OC)nnn1-c1ccc(OC(F)(F)F)cc1	-0.8	31.1	-10.0%	nt	-6.6	-10.5%
COc1ccc(NC(=O)Nc2ccc(F)cc2)cn1	6.9	-2.8	16.4µM*	-1.3%	3.0	7.31µM*
O=C(Nc1cccc(C(F)(F)F)c1)C1Cc2c(-c3cccc(F)c3)ccnc2O1 (configuration not stated)	-18.3	0.0	?	-20.1%	-4.7	?
CC(C)C[C@H](NC(=O)c1[nH]cnc1C(=O)Nc1ccc(CNC(=O)OC(C)(C)C)cc1)C(=O)OCc1ccccc1	26.4	-1.7	?	?	-15.9	14.6µM*
CCCN(CCC)C(=O)Cn1c(SCc2cccc(F)c2)nc2cccnc21	nt	nt	?	4.3%	3.8	?
C[C@H](CO)N1C[C@H](C)[C@@H](CN(C)S(C)(=O)=O)Oc2ccc(N(C)C)cc2C1=O	6.3	11.1	7.1%	-9.7%	8.0	0.3%
CCOC(=O)N1CCN(C(=O)C[C@@H]2C[C@@]3(C(=O)OCC)CCCC=C3N(Cc3ccc(Cl)cc3Cl)C2=O)CC1	21.8	-27.6	20.6µM*	1.6%	-0.9	23.1µM*
COc1ccc(-c2cc(C(F)(F)F)n3nc(C(=O)N4CCCCC4)cc3n2)cc1OC	9.3	?	18.4µM*	-4.7%	1.1	18.4µM*
CN(C)c1ccc(-c2nc(NCc3cccnc3)c3ccccc3n2)cc1	nt	nt	3.66µM*	nt	nt	4.11µM*
O=C1CC(c2ccccc2)CC2=C1CN(C1CCCCC1)CN2 (configuration not stated)	-78.7*	13.7	?	3.8%	-3.4	?
N[C@@H](CO)C(=O)O	nt	nt	9.0%	nt	nt	-12.5%
Fc1cccc(Nc2c3c(nc4ccccc24)CCC3)c1	-7.9	?	?	nt	11.1	25.9µM*
COc1cc2c(=O)n(CCCN3CCOCC3)c(=S)[nH]c2c(OC)c1OC	-83.5*	37.7	5.8µM*	-1.3%	-3.7	23.1µM*
Cc1ccc2c(c1)-c1cc(C)nn1C(c1sccc1C)N2 (configuration not stated)	5.3	-5.0	?	15.8µM*	12.2	?
Cc1cccc(OCC(=O)NCc2ccc3c(c2)CCN3C(=O)c2ccc(Cl)cc2)c1	nt	nt	-3.9%	-19.5%	-16.6	-5.0%

Bioassay records: PubChem, National Center for Advancing Translational Sciences (NCATS)
